In PubChem BioAssay AID1214 (Sanford-Burnham Center for Chemical Genomics, 2008):
Out of some 190,000 compounds screened, about 10 (0.005%) were called active.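 The calls were made as follows: active = activation factor of 2 or more at 20 µM, relative to plate controls; inactive = the rest.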 Only a sample is shown.

Molecular target: Mannose-6-phosphate isomerase (Homo sapiens) (UniProt P34949)
Test: activators of human PMI, primary screen, biochemical, fluorescence intensity, near-Km mannose 6-phosphate (AID 1214)
Conditions: purified human PMI, coupled resazurin fluorescence, 20 min; at 20 µM; hits give high values; 1 = vehicle control, 0 substrate-free wells

Sequence of Mannose-6-phosphate isomerase (Homo sapiens) (P34949 whole entry, looked up): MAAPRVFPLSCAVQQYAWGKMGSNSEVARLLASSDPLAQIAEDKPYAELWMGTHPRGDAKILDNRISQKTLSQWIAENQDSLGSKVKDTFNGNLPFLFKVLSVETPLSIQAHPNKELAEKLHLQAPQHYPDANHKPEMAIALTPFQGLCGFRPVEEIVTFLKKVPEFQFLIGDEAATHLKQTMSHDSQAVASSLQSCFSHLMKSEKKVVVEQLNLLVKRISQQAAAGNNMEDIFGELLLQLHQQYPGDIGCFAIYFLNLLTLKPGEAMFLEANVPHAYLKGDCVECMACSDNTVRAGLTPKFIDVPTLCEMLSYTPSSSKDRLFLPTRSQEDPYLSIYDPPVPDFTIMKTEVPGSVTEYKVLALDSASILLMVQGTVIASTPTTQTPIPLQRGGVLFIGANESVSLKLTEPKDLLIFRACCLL

Activation factor, inactive:
CCOC(=O)C1CCN(S(=O)(=O)c2cc(F)ccc2OC)CC1 1
COCCNc1nc2nonc2nc1N(C)Cc1ccc(C)cc1 0.9
Cc1ccc(NC(=O)CC(=O)Nc2ccc(C)cc2)cc1 1
CCOC(=O)C1=C(N)N(c2ccc(C)cc2)C2=C(C(=O)CCC2)C1c1cccs1 (stereo not drawn) 1
CN(C)/C=C(/C(=O)c1ccccc1Cl)S(C)(=O)=O 1
COC(=O)c1nc(NC(=O)c2ccc(C(C)(C)C)cc2)n[nH]1 1.1
CC(C)Oc1ccc(/C=C(\NC(=O)/C=C/c2ccco2)C(=O)NCCc2nc3ccccc3[nH]2)cc1 0.9
O=C(c1ccccc1)c1ccc(OCC(O)CN2CCCC2)cc1 (stereo not drawn) 1
COc1cc(S(=O)(=O)N2CCOCC2)ccc1NC(=O)COc1ccc(N(C)S(=O)(=O)c2ccc(C)cc2)cc1 1
Cc1cc(C#N)c(SCC(N)=O)nc1-c1ccc(F)cc1 1.1
CC1=NNC(=O)C1CCC(=O)N/N=C\c1cccc(Cl)c1 (stereo not drawn) 1
CCOC(=O)c1sc2nc(C)nc(SCC(N)=O)c2c1C 1.1
COC(=O)c1cc(NC(=O)c2nn(C)c(=O)c3ccccc23)cc(C(=O)OC)c1 1
CCC(C(=O)Nc1ccc(C(C)C)cc1)c1ccccc1 (stereo not drawn) 1
CC(C)(C)c1ccc(/C=C/C(=O)Nc2ncccn2)cc1 1
COC(=O)c1ccc(NC(=O)CSc2nncc3ccc(OC)c(OC)c23)cc1 1
COc1ccc(OCC(O)CNC(=O)Nc2ccc(Cl)cc2)cc1 (stereo not drawn) 0.9
Cc1ccc(CN2CCN(/N=C/c3cccnc3)CC2)c(C)c1 1.1
CCC(C)(C)NC(=O)CN(Cc1cccs1)C(=O)CNS(=O)(=O)c1ccc(F)cc1 1.1
COc1cccc(CC2(CO)CCCN(CC3=Cc4cc(OC)ccc4OC3)C2)c1 (stereo not drawn) 0.9
CC1CCN(c2ccc(C(=O)NCc3ccc4c(c3)OCO4)cc2[N+](=O)[O-])CC1 0.8
Cc1cccc(C2=N/C(=C/c3cccs3)C(=O)O2)c1 1
CCc1cc(C(=O)OC)c(NC(=O)CC2Sc3ccc(C(F)(F)F)cc3NC2=O)s1 (stereo not drawn) 0.9
Cc1ccc(C(=O)N/C(=C/c2ccc(-c3cccc([N+](=O)[O-])c3)o2)C(=O)NCCCN(C)C)cc1 1
COC(=O)NNC(=O)C1CCC(C)CC1 (stereo not drawn) 1.1
COC(=O)C(NS(=O)(=O)c1ccc(F)cc1)c1ccccc1 (stereo not drawn) 1
COc1ccc(Cl)cc1NC(=O)Cn1nc(-c2ccc(C)cc2)n(C)c1=S 1.1
CCc1ccc(N(CC(=O)Nc2sc3c(c2C(=O)OC)CCCC3)S(C)(=O)=O)cc1 0.8
CN(CCOc1ccc(Br)cc1)CC(=O)Nc1cccc(S(=O)(=O)NC2=NCCC2)c1 0.9
OCCC1CN(Cc2ccc3nsnc3c2)CCN1C1CCCCC1 (stereo not drawn) 0.9
O=C(CSc1nnc2ccc(-c3ccncc3)nn12)N1CCCCC1 1
COc1cccc(C(=O)NCCSc2ccc(Br)cc2)c1 1.1
N#CCOc1ccc(C2=NO[C@@H]3[C@@H]4C[C@@H]([C@H]5C(=O)N(c6ccc7c(c6)OCO7)C(=O)[C@@H]45)[C@H]23)cc1 0.9
Cn1cc(/C=C/C(=O)N2CCCC(C(=O)c3ccc(C(F)(F)F)cc3)C2)cn1 (stereo not drawn) 1
COc1ccc(CCCc2nnc(SCc3nc4ccccc4c(=O)[nH]3)n2C)cc1 1
CN(C)c1ccc(/C=N/NC(=O)C(O)c2ccc(Br)cc2)cc1 (stereo not drawn) 1
Nc1nc(NC(=O)/C=C/c2ccccc2)nn1-c1ccccc1 1
COc1ccc(OC)c(C(=O)c2ccc(C(=O)N3CCN(Cc4csc(C)n4)CC3)cc2)c1 1
O=C(Cc1ccccc1)NCC1OCCc2ccccc21 (stereo not drawn) 0.9
O=Cc1ccc(OCc2cn3ccccc3n2)cc1 1.1
CCCCC1S/C(=N/N=C/c2cccs2)NC1=O (stereo not drawn) 1.3
Cc1cc2oc(C(=O)Nc3c(C)n(C)n(-c4ccccc4)c3=O)c(C)c2cc1Cl 1.1
CN1CCC(=NNC(=O)c2ccc(N(Cc3ccc(Cl)cc3)S(C)(=O)=O)cc2)CC1 0.8
